Records with an inconclusive call do not appear. Activity calls are given as the source filed them. The call rests on the fitted dose curve; in most records, active means well fitted curve in the direction sought with a large enough effect; inconclusive means small, poorly fitted or top-dose-only effect, or another doubt; inactive means no such curve, though single readings can be large or run the other way.
Test: HepG2 viability counterscreen (readout 1: protease activity) against the NCATS DSHEA and TCM libraries (AID 1794841);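 further: cells exposed to compounds for about 24 h before the protease read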
Conditions: qHTS concentration series; series mostly up to 27.3 µM
Description: Assay Development and Screening Technology Laboratory (ADST)
National Center for Advancing Translational Sciences (NCATS), Rockville, MD
National Institute of Health (NIH), Bethesda, Maryland
Dietary Supplements and Natural Products have minor oversight of their safety and efficacy. We assembled a collection of Dietary Supplements and Natural Products (DSNP) as well as Traditional Chinese Medicinal (TCM) Plant extracts, which were screened against an in vitro panel of assays, including a liver cytochrome p450 enzyme panel, CAR/PXR signaling pathways, and P-gp transporter assays, to assess their activity. This pipeline facilitated the interrogation of Natural Product-Drug Interaction (NaPDI) through prominent metabolizing pathways. In addition, we compared the activity profiles of the DSNP/TCM substances with those of an approved drug collection. Many of the approved drugs have well-annotated mechanisms of action (MOA) while the MOAs for most of the DSNP and TCM samples remain unknown. Based on the premise that compounds with similar activity profiles tend to share similar targets or MOA, we clustered the library activity profiles to identify overlap with the NCATS Pharmaceutical Collection to predict the MOAs of the DSNP/TCM substances. Overall, we highlight four significant bioactivity profiles (measured by p-values) as examples of this prediction. In addition, to assess broad cytotoxicity, we employed screening against a HepG2 cell line.
To this end, we profiled both collections for potential CAR and/or PXR activity, employing a previously published 1536-well qHTS assay.
PROTOCOL TABLE (as described by Inglese J, Shamu CE and Guy RK. 2007)
SEQUENCE No. (e.g., 1, 2, 3, etc.); PARAMETER (e.g., Cells, Incubation, Reagent, etc.); VALUE; DESCRIPTION.
1; Cells; 5 uL; HepG2 cells, white solid-bottom tissue treated Greiner plate.
2; Incubation; 4 hrs; 37C, 95% humidity, 5% CO2.
3; Compounds; 23 nL; Kalypsis pin tool (Wako USA) equipped with a 1536-well pin head to transfer to the assay plates.
4; Incubation; 24 hrs; 37C, 95% humidity, 5% CO2.
5; Reagent; 1 uL; GF-AFC substrate.
6; Incubation; 30 min; 37C, 95% humidity, 5% CO2.
7; Read 1; Fluorescence; EnVision plate reader excitation 380 nm, emission 510 nm.
8; Reagent; 3 uL; CellTiter-Glo (Promega).
9; Centrifuge; 1000 RPM; 15 seconds.
10; Incubation; 30 min; room temperature.
11; Read 2; Luminescence; ViewLux plate reader.
NOTES (numbers refer to Sequence numbers above)
1. 5 uL of HepG2 cells at 2 x 10^5 cells/mL (1,000 cells/well) were dispensed into a 1536-well white solid-bottom tissue treated plate (Greiner Bio-One) using a Multidrop Combi dispenser (Thermo Scientific). This assay use both GF-AFC substrate and Cell-Titer Glo (CTG), measuring cellular protease activity and ATP content, respectively.
2. Plates were incubated at 37C, 95% humidity, and 5% CO2 for ~4 hours to allow for cell attachment.
3. Compounds were transferred (16 nL) via pintool (Wako Automation), for a final concentration range for most substances of 15.6 nM - 31.3 uM.
4. Plates were incubated for ~24 hours.
5. 1 uL addition of GF-AFC substrate (final concentration 25 uM; MP Biomedicals).
6. Plates were incubated at 37C, 95% humidity, and 5% CO2 for 30 minutes.
7. After incubation, plates were read for fluorescence intensity (Ex/Em = 380 nm/510 nm) on an EnVision detector (PerkinElmer, Shelton, Connecticut).
8. Once the detection for fluorescence was completed, plates were dispensed with 3 uL of CellTiter-Glo (Promega, Madison, WI).
9. Plates were centrifuged for 15 seconds at 1,000 RPM's.
10. Plates were incubated for 30 minutes at room temperature.
11. Plates were then read for luminescence intensity on a ViewLux detector.
Inglese J, Shamu CE and Guy RK, Reporting data from high throughput screening of small molecule libraries, Nature Chemical Biology, 2007, 3(8): 438-441. doi.org/10.1038/nchembio0807-438.
With `CCCCCCCCCCCCCC(=O)OCC(O)CO` (stereo not given) the outcome was “inactive”. With `O=C(O)CC(O)(C(=O)O)C(O)C(=O)O` (stereo not given) the outcome was “inactive”. For `O=C(OC[C@H]1O[C@@H](OC(=O)c2cc(O)c(O)c(O)c2)[C@H](OC(=O)c2cc(O)c(O)c(O)c2)[C@@H](OC(=O)c2cc(O)c(O)c(O)c2)[C@@H]1O)c1cc(O)c(O)c(O)c1`, the outcome was “inactive”. With `Cc1ccc(C(C)C)cc1` the outcome was “inactive”. With `CC(=O)OC/C=C/c1ccccc1` the outcome was “inactive”. With `CC(C)c1ccc(C=O)cc1` the outcome was “inactive”. With `C=C1CC/C=C(/C)CC[C@@H]2[C@@H]1CC2(C)C` the outcome was “inactive”. With `CC(C)=CCC[C@](C)(OC1OC(COC2OCC(O)C(O)C2O)C(O)C(O)C1O)[C@H]1CC[C@]2(C)[C@@H]1[C@H](O)C[C@@H]1[C@@]3(C)CC[C@H](OC4OC(CO)C(O)C(O)C4OC4OC(CO)C(O)C(O)C4O)C(C)(C)[C@@H]3CC[C@]12C` (stereo not given in full) the outcome was “inactive”. For `CCCCCCCCC[C@@H](O)CC(=O)CCc1ccc(O)c(OC)c1`, the outcome was “inactive”. In the case of `C=CCc1ccc(OC)c(OC)c1`, the outcome was “inactive”. With `O=c1c(O[C@@H]2O[C@H](CO)[C@H](O)[C@H](O)[C@H]2O)c(-c2ccc(O)c(O)c2)oc2cc(O)cc(O)c12` the outcome was “inactive”. For `COc1ccc(-c2coc3cc(O[C@@H]4O[C@H](CO)[C@@H](O)[C@H](O)[C@H]4O)ccc3c2=O)cc1`, the outcome was “inactive”. With `O=C(/C=C/c1ccc(O)c(O)c1)O[C@@H]1CC(C(=O)O)=C[C@@H](O)[C@H]1O` the outcome was “inactive”. For `COc1cc(/C=C/c2ccccc2)oc(=O)c1`, the outcome was “inactive”. In the case of `CCCCCC/C=C/CCCCCCCCCC(=O)O`, the outcome was “inactive”. In the case of `C[C@@H]1CC[C@]2(C)CC[C@]3(C)C(=CC(=O)C4[C@@]5(C)CC[C@@H](O)[C@](C)(C(=O)O)C5CC[C@]43C)C2[C@H]1C` (stereo not given in full), the outcome was “inactive”. In the case of `O=C(/C=C/c1ccc(O)c(O)c1)O[C@H]1[C@H](O)C[C@](O)(C(=O)O)C[C@H]1OC(=O)/C=C/c1ccc(O)c(O)c1`, the outcome was “inactive”. With `CCCCCCCC/C=C\CCCCCCCCCCCCCC(=O)O` the outcome was “inactive”. For `C=C1C[C@@]23CC[C@H]4[C@@](C)(CCC[C@@]4(C)C(=O)O[C@@H]4O[C@H](CO)[C@@H](O)[C@H](O)[C@H]4O)[C@@H]2CC[C@]1(O[C@@H]1O[C@H](CO)[C@@H](O)[C@H](O[C@@H]2O[C@H](CO)[C@@H](O)[C@H](O)[C@H]2O)[C@H]1O[C@@H]1O[C@@H](C)[C@H](O)[C@@H](O)[C@H]1O)C3`, the outcome was “inactive”. With `O=c1cc(-c2ccc(O)cc2)oc2cc(O[C@@H]3O[C@H](CO)[C@@H](O)[C@H](O)[C@H]3O[C@@H]3OC[C@](O)(CO)[C@H]3O)cc(O)c12` the outcome was “inactive”. With `CCCCCC(=O)O` the outcome was “inactive”. In the case of `OCCc1ccc(O)cc1`, the outcome was “inactive”. With `CC(C)=CCC[C@](C)(O[C@@H]1O[C@H](CO)[C@@H](O)[C@H](O)[C@H]1O)[C@H]1CC[C@]2(C)[C@@H]1[C@H](O)C[C@@H]1[C@@]3(C)CC[C@H](O[C@@H]4O[C@H](CO)[C@@H](O)[C@H](O)[C@H]4O[C@@H]4O[C@H](CO)[C@@H](O)[C@H](O)[C@H]4O)C(C)(C)[C@@H]3CC[C@]12C` the outcome was “inactive”. For `CC(=O)O[C@@H]1CC[C@@]2(C)[C@@H](CC[C@]3(C)[C@@H]2C(=O)C=C2[C@@H]4[C@@H](C)[C@H](C)CC[C@]4(C)CC[C@]23C)[C@@]1(C)C(=O)O`, the outcome was “inactive”. In the case of `C=C1CC[C@H]2C[C@@H]1C2(C)C`, the outcome was “inactive”. In the case of `CCCCCCCCCCCCCC(=O)O`, the outcome was “inactive”. For `CC1(C)CC[C@]2(C(=O)O)CC[C@]3(C)C(=CCC4[C@@]5(C)CC[C@H](O)[C@@](C)(CO)C5CC[C@]43C)[C@H]2C1` (stereo not given in full), the outcome was “inactive”. For `C=C1C[C@]23CC[C@H]4[C@@](C)(CCC[C@@]4(C)C(=O)O)[C@@H]2CC[C@@]1(O[C@@H]1O[C@H](CO)[C@@H](O)[C@H](O)[C@H]1O[C@@H]1O[C@H](CO)[C@@H](O)[C@H](O)[C@H]1O)C3`, the outcome was “inactive”. With `CC(C)=CCCC(C)=CCCC(C)=CCCC=C(C)CCC=C(C)CCC=C(C)C` the outcome was “inactive”. In the case of `CCCCCC(=O)CC`, the outcome was “inactive”. With `CC1=C2[C@H]([C@@H](C)CC[C@@H]2/C=C(\C)C(=O)O)[C@@H](O)C1` the outcome was “inactive”. For `OCC1=C[C@@H](O)[C@@H]2C=CO[C@@H](OC3O[C@H](CO)[C@@H](O)[C@H](O)[C@H]3O)[C@H]12` (stereo not given in full), the outcome was “inactive”. In the case of `Cc1ccc(O)c(O)c1`, the outcome was “inactive”. With `O[C@@H]1[C@@H](O)[C@H](OC/C=C/c2ccccc2)O[C@H](CO[C@@H]2OC[C@H](O)[C@H](O)[C@H]2O)[C@H]1O` the outcome was “inactive”. For `CCCCCCCCC/C=C/C(=O)CCc1ccc(O)c(OC)c1`, the outcome was “inactive”. With `CC1(C)CC[C@]2(C(=O)O)CC[C@]3(C)C(=CCC4[C@@]5(C)CC[C@@H](O)C(C)(C)C5CC[C@]43C)C2C1` (stereo not given in full) the outcome was “inactive”. In the case of `O=c1cc(-c2ccc(O)c(O)c2)oc2cc(O[C@@H]3O[C@@H](CO)[C@@H](O)[C@@H](O)[C@H]3O)cc(O)c12`, the outcome was “inactive”. With `CC1=CC[C@H](C(C)C)C=C1` the outcome was “inactive”. In the case of `CC(C)(O)[C@@H]1CC[C@](C)([C@@H]2[C@H](O)C[C@]3(C)C4C[C@@H](O[C@H]5O[C@@H](CO)[C@H](O)[C@@H](O)[C@@H]5O)C5C(C)(C)[C@H](O[C@H]6OC[C@H](O)[C@@H](O)[C@@H]6O)CC[C@]56CC46CC[C@@]23C)O1` (stereo not given in full), the outcome was “inactive”. For `C=C(C)C(CC=C(C)C)CC12CC(CC=C(C)C)C(C)(C)C(CC=C(C)C)(C(=O)/C(=C(\O)c3ccc(O)c(O)c3)C1=O)C2=O` (stereo not given), the outcome was “inactive”.

Source: PubChem BioAssay (NCATS)
